The results in this text go back to the supplement of paper PMC6555819.

The experiment concerns PXR homodimer (NR concentration 270 nM). The experiment in a line: PBM binding z-score (relative to random genomic background probes); higher = stronger binding; sequences stand for … in GC…GCGATTGACAGCGTAGAATGAAGG
A digest of the protocol: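 On custom Agilent 4×180K arrays, double-stranded probes with 34-nt variable regions carried direct-repeat seeds, single-nucleotide variants, half-site ablations or random human genomic background. Ligand-free nuclear receptor dimers were applied for 1 h, and binding was read with antibodies against each partner (one per run). Binding z-scores come from regression-normalized fluorescence, with the random background probes as reference.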
The sequence GCGACTGGGCCATCAGCAGGTTACCATAACTTAA returned a PBM binding z-score of -0.71.

For CCGACTGGGGCCGAAAGGTTACCATACCATCCGG, the PBM binding z-score was -0.286.

In the case of GCTCGGAGGACAACGTCAGAGCTTTGTCCGTAGA, the PBM binding z-score was -1.16.

For TCATATTGGTAAAGGTGAAAGTCGAACGATATGA, the PBM binding z-score was -0.162.

For TGAATGAGGTTCAAGATCAGGGAACGTGGCGTCG, the PBM binding z-score was -0.309.

As for TAGCCTAGGTCATTCAGGGGCCAGGATAGAAAGC, the PBM binding z-score was -0.068.

Turning to AGTCAAAGTTCATCTAGGTAATGTAAGATATGCT, the PBM binding z-score was found to be 6.34.

CGAACTAGGTCACTGACAGGACAGTGAATAGTAA registered a PBM binding z-score of -0.168.

Turning to GATACAGGGTCAGCTAGAGGCTAGAGTATGGAAA, the PBM binding z-score is -0.0961.

As for TCTAGCAGGCCAGAGGGTAACTCAAGAGGTACGG, the PBM binding z-score was -0.643.

In turn, ATCTCTAGGTAGAGTTCAGTGAAAGATCGATAGA gave a PBM binding z-score of 2.07.

Sequence TGAATGAGGTTAAAGTTCAGGGAACGTGGCGTCG had a PBM binding z-score of 0.746.

In turn, TCTATTAGATGATTAGGGCAACCGAAACAGCGGA had a PBM binding z-score of -0.123.

Sequence ATATGTAGGTTAAGGGTCATTCTGGTTGGTTCGC came in with a PBM binding z-score of 1.04.

Consider CGTCCAAGGTCAAAGTTCAGTGAAGAGATGACGG, for which the PBM binding z-score came to 3.31.

GTTCGGAGGACAAGGTCAGAGCTTTGTCCGTAGA came in with a PBM binding z-score of -0.41.

The sequence TCGAGTAGGGTACCAATGGGGCATTCAGCTTTCT came in with a PBM binding z-score of -0.807.

Sequence CGAACTAGGTCAAGAACAGTGAATCTCCGCACGC yielded a PBM binding z-score of -0.254.

TCTTGTAGAGCAAAGGTTAAGAAAGCCGAAGCCT displayed a PBM binding z-score of -0.688.

CCGACTGGGCCAAAAAGGTCATTGATGCCGATAA showed a PBM binding z-score of 1.95.

AAAATGAGGTTACCAAAGATCAGGGAAACGCTTG: the PBM binding z-score is 0.241.

Consider TCATATAGGTAAACAGGGGAAAGTCCGTAAGTTA, for which the PBM binding z-score was 0.414.

Take CCAGAAAGGTGAGAAGGTAACTCAGCCTCGATTA: the PBM binding z-score was -0.419.

GCTTACGGGTCAAAGGTTATTGCATGAATAGAAT gave a PBM binding z-score of 0.728.

CAAACTAGGTCAAATGTCAAAGTCGAGCCAACCA registered a PBM binding z-score of 0.325.

As for CGAACTAGGTCATCCAGGACAGCGAATACATTGA, the PBM binding z-score amounted to 1.09.

As for TCATATAGGTAAACAGGTGACAGTCCGTAAGTTA, the PBM binding z-score is 0.237.

The sequence GCAGACAGGTGAAACGCAGGTAACACAGGGTGGC showed a PBM binding z-score of -0.211.

AGAATGAGCTTATACGTAGATCAGGGAAGAAAGT came in with a PBM binding z-score of -0.186.

In turn, TCTGCTAGGTCAGTTGGTAAGCTAACGAGCTGCC had a PBM binding z-score of -1.11.

The sequence TCTATTAGTTGATGGGCAACCGACGAGTCCGTTT registered a PBM binding z-score of 0.849.

For the sequence ACTACTTGGTCAGCTGAGGTCACACACAATTCGG, the PBM binding z-score was 1.85.

Consider ATCGAAAGGTCGAGCTGAGTATAGAGAAAGGGAA, for which the PBM binding z-score is -0.467.

In turn, TCTGCTAGGTCAGTTGGTCACCTAACGAGCTGCC registered a PBM binding z-score of -0.932.

CCGACTGGGGCATAAGGTTAGCATAAGCCAGCCC came in with a PBM binding z-score of -0.542.

Sequence CGAACTAGGTTAGAACAGGACAGTGAAGGATGAT yielded a PBM binding z-score of -0.256.

Turning to ATACCCAGGTGATCGTGAGGTCGTTGATACTAAC, the PBM binding z-score stood at 1.32.

In turn, TAGCCTAGGGCATGCGGGCCAGTATAGTGTCGGC came in with a PBM binding z-score of -0.955.

Turning to ATATGTAGGTTAGCTGTGGTCATTCAGACTAGGC, the PBM binding z-score is 0.0563.

Turning to TCTAGCAGGCCAGAGAGTCACTCAAGAGGTACGG, the PBM binding z-score is -0.71.
